Assay results published in PubChem BioAssay (EPA / NIEHS).
Activity calls are given as the source filed them. The calls were made as follows: active = hit-call score of the fitted dose curve at least 0.9, where 1 is the maximum; inactive = score below 0.9.

Experiments:
[1] = read-out: serum amyloid A (SAA), SAA1 (gene 6288); assay: BSK_CASM3C_SAA: BioMAP Diversity Plus: CASM3C Assay for serum amyloid A (SAA) Biomarker Activity (AID 2283049); conditions: primary human coronary artery smooth muscle cells; actives raise or lower the signal;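 also: SAA protein level quantified by ELISA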
[2] = BSK_CASM3C_SRB: Viability Assessment in the BioMAP Diversity Plus: CASM3C Assay (AID 2283050); conditions: primary human coronary artery smooth muscle cells
[3] = read-out: Thrombomodulin, THBD (gene 7056); assay: BSK_CASM3C_Thrombomodulin: BioMAP Diversity Plus: CASM3C Assay for Thrombomodulin Biomarker Activity (AID 2283051); conditions: primary human coronary artery smooth muscle cells; actives raise or lower the signal;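 also: thrombomodulin protein level measured by ELISA 24 h after dosing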
[4] = read-out: Tissue Factor, F3 (gene 2152); assay: BSK_CASM3C_TissueFactor: BioMAP Diversity Plus: CASM3C Assay for Tissue Factor Biomarker Activity (AID 2283052); conditions: primary human coronary artery smooth muscle cells; actives raise or lower the signal;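 also: cell surface tissue factor protein level read by ELISA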
[5] = read-out: Interferon-gamma inducible Protein 10 (IP10), CXCL10 (gene 3627); assay: BSK_hDFCGF_IP10: BioMAP Diversity Plus: hDFCGF Assay for Interferon-gamma inducible Protein 10 (IP10) Biomarker Activity (AID 2283053); conditions: primary human foreskin fibroblasts; actives raise or lower the signal
Procedure, shortened: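 Human foreskin fibroblast primary cells (hDFCGF system) were dosed with chemical and assayed at 24 h; IP-10 measured by ELISA. Activity fitted bidirectionally relative to DMSO negative control as baseline.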

[6] = read-out: Urokinase-type plasminogen activator receptor (uPAR), PLAUR (gene 5329); assay: BSK_CASM3C_uPAR: BioMAP Diversity Plus: CASM3C Assay for Urokinase-type plasminogen activator receptor (uPAR) Biomarker Activity (AID 2283054); conditions: primary human coronary artery smooth muscle cells; actives raise or lower the signal;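 also: cell-surface uPAR protein level quantified by ELISA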
[7] = read-out: Vascular cell adhesion molecule 1 (VCAM1), VCAM1 (gene 7412); assay: BSK_CASM3C_VCAM1: BioMAP Diversity Plus: CASM3C Assay for Vascular cell adhesion molecule 1 (VCAM1) Biomarker Activity (AID 2283055); conditions: primary human coronary artery smooth muscle cells; actives raise or lower the signal;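 also: VCAM-1 protein level quantified by ELISA on the cells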
[8] = read-out: Collagen III, COL3A1 (gene 1281); assay: BSK_hDFCGF_CollagenIII: BioMAP Diversity Plus: hDFCGF Assay for Collagen III Biomarker Activity (AID 2283056); conditions: primary human foreskin fibroblasts; actives raise or lower the signal
Procedure, shortened: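 Human foreskin fibroblast primary cultures sampled 24 h after dosing; Collagen III quantified by ELISA. Signal fitted bidirectionally against DMSO baseline.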

[9] = read-out: Epidermal growth factor receptor (EGFR), EGFR (gene 1956); assay: BSK_hDFCGF_EGFR: BioMAP Diversity Plus: hDFCGF Assay for Epidermal growth factor receptor (EGFR) Biomarker Activity (AID 2283057); conditions: primary human foreskin fibroblasts; actives raise or lower the signal
Procedure, shortened: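 Primary human foreskin fibroblasts were exposed to compound for 24 h, after which cell-surface EGFR was quantified by ELISA. Activity was fitted bidirectionally against the DMSO negative control as baseline.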

[10] = read-out: Interleukin-8 (IL8), CXCL8 (gene 3576); assay: BSK_hDFCGF_IL8: BioMAP Diversity Plus: hDFCGF Assay for Interleukin-8 (IL8) Biomarker Activity (AID 2283058); conditions: primary human foreskin fibroblasts; actives raise or lower the signal
Procedure, shortened: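 Primary human foreskin fibroblasts (hDFCGF system) dosed with chemical; IL-8 measured by ELISA 24 hours later. Bidirectional curve fitting relative to DMSO baseline; cytotoxicity tracked in parallel cultures by SRB total protein staining.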

[11] = BSK_hDFCGF_Proliferation: Cell Proliferation Assessment in the BioMAP Diversity Plus: hDFCGF Assay (AID 2283059); conditions: primary human foreskin fibroblasts;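 also: curves fitted for both rise and fall of signal versus DMSO baseline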
Procedure, shortened: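 Sub-confluent human foreskin fibroblast cultures receive test chemical […]. Relative cell number is quantified by sulforhodamine B staining (0.1%, after 10% TCA fixation) at 560 nm, with bidirectional fitting referenced to DMSO.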

[12] = read-out: Macrophage colony-stimulating factor (MCSF), CSF1 (gene 1435); assay: BSK_hDFCGF_MCSF: BioMAP Diversity Plus: hDFCGF Assay for Macrophage colony-stimulating factor (MCSF) Biomarker Activity (AID 2283060); conditions: primary human foreskin fibroblasts; actives raise or lower the signal
Procedure, shortened: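 Human foreskin fibroblast primary cultures; M-CSF measured by ELISA 24 hours after chemical dosing. Bidirectional fitting relative to DMSO, with overt cytotoxicity tracked by parallel SRB total-protein staining (0.1% SRB, 10% TCA fixation, 560 nm).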

[13] = BSK_hDFCGF_SRB: Viability Assessment in the BioMAP Diversity Plus: hDFCGF Assay (AID 2283061); conditions: primary human foreskin fibroblasts;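 also: cells exposed to compound for 24 h before the read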
Procedure, shortened: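 Human foreskin fibroblasts in 96-well plates were treated 24 h. Total protein was measured by 0.1% SRB staining after 10% TCA fixation, read at 560 nm. Data were fitted bidirectionally against DMSO.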

[14] = read-out: TIMP metallopeptidase inhibitor 1 (TIMP1), TIMP1 (gene 7076); assay: BSK_hDFCGF_TIMP1: BioMAP Diversity Plus: hDFCGF Assay for TIMP metallopeptidase inhibitor 1 (TIMP1) Biomarker Activity (AID 2283062); conditions: primary human foreskin fibroblasts; actives raise or lower the signal
Procedure, shortened: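 Human foreskin fibroblast primary cultures dosed for 24 h; secreted/surface TIMP-1 quantified by ELISA. Bidirectional curve fitting against DMSO baseline; cytotoxicity tracked in parallel cultures by SRB total-protein staining.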

[15] = read-out: Monokine induced gamma interferon (MIG), CXCL9 (gene 4283); assay: BSK_hDFCGF_MIG: BioMAP Diversity Plus: hDFCGF Assay for Monokine induced gamma interferon (MIG) Biomarker Activity (AID 2283063); conditions: primary human foreskin fibroblasts; actives raise or lower the signal
Procedure, shortened: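 MIG/CXCL9 measured by ELISA 24 h after dosing primary human skin fibroblasts. Activity fitted in both directions against DMSO controls. Cytotoxicity was checked in parallel cultures by SRB staining read at 560 nm.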

[16] = read-out: Matrix Metallopeptidase 1 (MMP1), MMP1 (gene 4312); assay: BSK_hDFCGF_MMP1: BioMAP Diversity Plus: hDFCGF Assay for Matrix Metallopeptidase 1 (MMP1) Biomarker Activity (AID 2283064); conditions: primary human foreskin fibroblasts; actives raise or lower the signal
Procedure, shortened: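 Primary human foreskin fibroblasts exposed to chemicals for 24 h; MMP1 measured by ELISA. Cytotoxicity tracked by SRB staining in parallel cultures; bidirectional fit relative to DMSO.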

[17] = read-out: Vascular cell adhesion molecule 1 (VCAM1), VCAM1 (gene 7412); assay: BSK_hDFCGF_VCAM1: BioMAP Diversity Plus: hDFCGF Assay for Vascular cell adhesion molecule 1 (VCAM1) Biomarker Activity (AID 2283065); conditions: primary human foreskin fibroblasts; actives raise or lower the signal;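 as to AC50: VCAM-1 protein level quantified by ELISA after 24 h chemical exposure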
Procedure, shortened: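 Human foreskin fibroblast primary cells dosed with chemical, VCAM-1 measured by ELISA at 24 h. Bidirectional curve fitting relative to DMSO as negative control/baseline.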

[18] = read-out: Plasminogen activator inhibitor-1 (PAI1), SERPINE1 (gene 5054); assay: BSK_hDFCGF_PAI1: BioMAP Diversity Plus: hDFCGF Assay for Plasminogen activator inhibitor-1 (PAI1) Biomarker Activity (AID 2283066); conditions: primary human foreskin fibroblasts; actives raise or lower the signal
Procedure, shortened: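 Human foreskin fibroblasts in the hDFCGF system were dosed with compound for 24 h; PAI-1 was quantified by ELISA. Bidirectional curve fitting used DMSO as negative control and baseline.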

[19] = read-out: Intercellular Adhesion Molecule 1 (ICAM1), ICAM1 (gene 3383); assay: BSK_KF3CT_ICAM1: BioMAP Diversity Plus: KF3CT Assay for Intercellular Adhesion Molecule 1 (ICAM1) Biomarker Activity (AID 2283067); conditions: primary human keratinocytes with fibroblasts; actives raise or lower the signal
Procedure, shortened: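 Human keratinocyte–foreskin fibroblast co-culture was treated for 24 h. Cell-surface ICAM-1 was quantified by ELISA, fitted bidirectionally relative to DMSO. Cytotoxicity was checked in parallel cultures by SRB total-protein staining.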

[20] = read-out: Interferon-gamma inducible Protein 10 (IP10), CXCL10 (gene 3627); assay: BSK_KF3CT_IP10: BioMAP Diversity Plus: KF3CT Assay for Interferon-gamma inducible Protein 10 (IP10) Biomarker Activity (AID 2283068); conditions: primary human keratinocytes with fibroblasts; actives raise or lower the signal
Procedure, shortened: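 ELISA read-out of IP-10 after 24 h chemical dosing of human skin primary co-culture (keratinocytes, foreskin fibroblasts). Gain or loss of signal relative to DMSO, bidirectional curve fit.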

Measured: AC50

CSc1nc(NC(C)C)nc(NC(C)C)n1
inactive: all assays above

CCOP(=O)(NC(C)C)Oc1ccc(SC)c(C)c1 (configuration not stated)
inactive: all assays above

COP(=O)(OC)C(O)C(Cl)(Cl)Cl (configuration not stated)
not listed: [10]
inactive: all other assays above

COc1cc(OC)nc(Sc2cccc(Cl)c2C(=O)O)n1
inactive: all assays above

CC(C)=CC1C(C(=O)OCN2C(=O)C3=C(CCCC3)C2=O)C1(C)C (configuration not stated)
active: [5] 30.1 µM | [7] 13.6 µM | [8] 20 µM | [11] 15.5 µM | [12] 27.6 µM | [13] 30.7 µM | [15] 33.5 µM | [17] 25.8 µM | [18] 30.7 µM
inactive: all other assays above

CC(COc1ccc(Oc2ccccc2)cc1)Oc1ccccn1 (configuration not stated)
active: [11] 10.8 µM
inactive: all other assays above

CCOP(=S)(OCC)OC(Cl)C(Cl)(Cl)Cl (configuration not stated)
active: [3] 11.4 µM | [5] 26.3 µM | [8] 11.1 µM | [12] 31.8 µM | [17] 29.4 µM
inactive: all other assays above

CCc1cccc(C)c1N(C(=O)CCl)C(C)COC (configuration not stated)
active: [5] 20 µM | [11] 16.1 µM | [20] 33.2 µM
not listed: [18]
inactive: all other assays above

Cc1cc(C2CC2)nc(Nc2ccccc2)n1
active: [3] 27.8 µM | [5] 6.65 µM | [11] 15 µM | [20] 20 µM
inactive: all other assays above

CCCOCC(=Nc1ccc(Cl)cc1C(F)(F)F)n1ccnc1
active: [3] 20.9 µM | [5] 31.1 µM | [7] 20 µM | [8] 29.4 µM | [9] 33.8 µM | [10] 38.3 µM | [11] 21.2 µM | [12] 24.3 µM | [13] 30.4 µM | [14] 32 µM | [16] 33.2 µM | [17] 27.9 µM | [18] 26.3 µM | [19] 29.7 µM | [20] 29.1 µM
inactive: [1] | [2] | [4] | [6]

COP(=O)(OC)OC(Br)C(Cl)(Cl)Br (configuration not stated)
active: [1] 29.9 µM | [2] 28.8 µM | [5] 13.9 µM | [6] 32 µM | [7] 18.5 µM | [8] 31.5 µM | [10] 37.8 µM | [11] 2.6 µM | [12] 16.4 µM | [13] 20 µM | [14] 15.7 µM | [15] 17.5 µM | [16] 32.7 µM | [17] 13.4 µM | [18] 30.1 µM | [19] 31.1 µM | [20] 30 µM
inactive: [3] | [4] | [9]

CC(Oc1cccc(Cl)c1)C(=O)O (configuration not stated)
inactive: all assays above
